This is part of a sample that, as a whole, favours compounds with a hit. Of some 79,000 tested, about 15% had one in any assay. Rule as the data show it: active = growth inhibition above about 70%; inactive = the rest.
Assays:
[1] = NCI Yeast Anticancer Drug Screen. Data for the rad50 strain (AID 155);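 also: 0% = growth of vehicle-only cultures of the same strain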; settings: S. cerevisiae rad50 strain growth inhibition; at 50.0 µM; active compounds read high
Outline: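 A DNA repair-deficient yeast mutant serves as the test organism; compound-induced growth inhibition is calculated against vehicle-treated cells.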

[2] = NCI Yeast Anticancer Drug Screen. Data for the mec2-1 strain (AID 157); settings: S. cerevisiae mec2-1 strain, at 50.0 µM, active compounds read high
Outline: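 Each compound was tested on mec2-1 yeast, a strain altered in DNA damage repair or cell cycle control. Growth inhibition is reported relative to vehicle.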

[3] = NCI Yeast Anticancer Drug Screen. Data for the sgs1 mgt1 strain (AID 161);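 also: 0% = growth of cultures given vehicle only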; settings: S. cerevisiae sgs1 mgt1 strain, at 50.0 µM, active compounds read high
Outline: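 Test agents were incubated with a DNA-repair-mutant yeast strain. Growth was then read and compared against vehicle-treated controls.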

[4] = NCI Yeast Anticancer Drug Screen. Data for the cln2 rad14 strain (AID 165);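 also: 0% = growth equal to vehicle treated cultures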; settings: S. cerevisiae cln2 rad14 strain, at 50.0 µM, active compounds read high
Outline: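 Test compounds were added to cln2 rad14 yeast cultures; inhibition of growth was then determined by comparison with vehicle treatment.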

[5] = NCI Yeast Anticancer Drug Screen. Data for the bub3 strain (AID 167); settings: S. cerevisiae bub3 mutant strain, at 50.0 µM, active compounds read high
Outline: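 Inhibition values come from growth of compound-treated mutant yeast normalised to vehicle-treated controls.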

[6] = NCI Yeast Anticancer Drug Screen. Data for the mlh1 rad18 strain (AID 175); settings: S. cerevisiae mlh1 rad18 strain growth inhibition; at 50.0 µM; active compounds read high
Outline: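 Inhibition values reflect reduced growth of mutant yeast versus vehicle-treated controls following compound exposure; the mutations affect DNA damage repair.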

Measured: growth inhibition

CC(C)N(C(=O)C12C3C4C5C3C1(C#N)C5C42)C(C)C (stereo not given)
inactive: [1] 10.1% | [2] 6.95% | [3] 12.1% | [4] 5.95% | [5] 2.35% | [6] -9.45%

COc1cc(NC(=O)CC(C)=O)cc(OC)c1
inactive: [1] -4% | [2] -5% | [3] -10% | [4] 3.2% | [5] -18.4% | [6] -2.5%

O=C1c2c(ccc3c2CCCC3)CC12Cc1ccc3c(c1C2=O)CCCC3
inactive: [1] 20.1% | [2] 13.8% | [3] -0.85% | [4] 23.9% | [5] 7% | [6] 12.1%

CC(C)(NC(=O)OC12CC3CC(CC(C3)C1)C2)C(=O)O
inactive: [1] -11.1% | [2] -20.1% | [3] 3.1% | [4] -12.6% | [5] 3.45% | [6] -5.35%

Cc1ccc(-c2nc3scc(C)n3n2)cc1
inactive: [1] 0.85% | [2] 6.6% | [3] -4.5% | [4] -29% | [5] 7.65% | [6] 8.85%

O=C(CC(C(=O)c1cccs1)c1ccsc1)c1ccsc1 (stereo not given)
inactive: [1] -14% | [2] -50.2% | [3] -4.4% | [4] 7.55% | [5] 25.2% | [6] -25.6%

NC(CSC(c1ccccc1)(c1ccccc1)c1ccc(C(=O)O)cc1)C(=O)O (stereo not given)
inactive: [1] 54.2% | [2] -4.1% | [3] 18.5% | [4] 15.5% | [5] 2.2% | [6] 9.85%

CCOC(=O)/C(=C/c1cn(C(C)=O)c2ccccc12)P(C)(=O)OCC (stereo not given)
inactive: [1] 33.2% | [2] 52.5% | [3] 55.5% | [4] 40% | [5] 53.5% | [6] 22.2%

Cc1cc(N)ccc1[N+](=O)[O-]
inactive: [1] 2.2% | [2] 31% | [3] 9% | [4] -29.1% | [5] 11.7% | [6] 1.75%

CCOC(=O)C(=CNc1ccc(N(CC)CC)cc1)C(=O)OCC
inactive: [1] -12.7% | [2] -7.85% | [3] -8% | [4] 47.6% | [5] 8.3% | [6] 0.35%

NCCCCCC(N)=O
inactive: [1] 45% | [2] 32.5% | [3] 38.8% | [4] 21.2% | [5] 33.5% | [6] 33.1%

COC(=O)N/N=C(\C)c1sc(-c2nc(C)c(/C(C)=N/NC(=O)OC)s2)nc1C
inactive: [1] 17.9% | [2] 0.95% | [3] -27.4% | [4] -35.6% | [5] 3.05% | [6] 1.05%

COc1ccc(N=Cc2cc(Cl)cc(Cl)c2OC(=O)c2ccccc2)cc1
inactive: [1] -10.6% | [2] -31.1% | [3] 8.55% | [4] 0.65% | [5] -13.6% | [6] -19.2%

N#CCCn1cnc2c(Cl)ncnc21
inactive: [1] -10.2% | [2] 5.15% | [3] -18.2% | [4] -12.7% | [5] -7% | [6] -2.6%

O=C(O)c1cccc(C(=O)O)c1C(=O)O.[NH-]C1CCCCC1[NH-].[Pt+2]
inactive: [1] -17.8% | [2] 0.1% | [3] -15.5% | [4] 22.1% | [5] 7.8% | [6] -34.3%

CCCCCC(=O)OCCOCCCC
inactive: [1] 2.05% | [2] 4% | [3] -4.6% | [4] -35.4% | [5] 6.85% | [6] 5.85%

CCCNC(=O)c1cccc(-c2cccc(C(=O)NCCC)c2)c1
inactive: [1] 30.1% | [2] -10.3% | [3] 28.4% | [4] 12.3% | [5] 25.4% | [6] 31.6%

CC[n+]1nc2ccccc2c(=Nc2ccccc2[N+](=O)[O-])[n-]1
inactive: [1] 11.8% | [2] 13.1% | [3] 12.3% | [4] 29.4% | [5] 25.2% | [6] 7.15%

C=C(C)c1ccc(C(=C)C)cc1
inactive: [1] -45.9% | [2] -40.9% | [3] -38.2% | [4] -3.9% | [5] -23.9% | [6] -40.5%

COc1c(N)c(C)nc(Cl)c1C#N
inactive: [1] -10.1% | [2] 2.95% | [3] -2.7% | [4] -1.05% | [5] -0.75% | [6] 8.9%

From PubChem BioAssay (NCI)
